About 83,000 compounds went through this panel and 20% of them were active in at least one assay; those are over-represented in the sample as a whole.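 Cell lines were cultured in 96-well plates, exposed to a single compound concentration, and assessed for percent growth 48 hours later.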 A number with no mark means an inactive call. Active and inactive are the calls of the source. How the source made its calls: active means growth percent below 10; inactive means the rest.
Assays:
Experiment in all cases: NCI-60 one-dose screen, 48 h (100 = growth as untreated, 0 = no growth, -100 = all killed)
NCI-H23 lung = settings: 10 µM unless noted
NCI-H322M lung = settings: 10 µM unless noted
HOP-62 NSCLC = settings: 10 µM unless noted
NCI-H460 lung = settings: 10 µM unless noted
NCI-H522 lung = settings: 10 µM
A549/ATCC NSCLC = settings: 10 µM unless noted
786-0 renal = settings: 10 µM unless noted
COLO 205 colon = settings: 10 µM unless noted

SMILES | growth (NCI-H23 lung) | growth (NCI-H322M lung) | growth (HOP-62 NSCLC) | growth (NCI-H460 lung) | growth (NCI-H522 lung) | growth (A549/ATCC NSCLC) | growth (786-0 renal) | growth (COLO 205 colon)
O=C1/C(=C/c2ccc(Oc3ccccc3)cc2)N=C(c2ccccc2)N1CCc1cccs1 | 87.1% | 93.6% | 104% | 70.1% | 46.8% | 91.3% | 84.5% | 107%
CNc1ccc(Br)cc1-c1n[nH]c(=O)[nH]c1=O | 90.8% | 115% | 105% | 101% | – | 112% | 95% | 131%
COc1ncnc2c1ncn2C/C(Br)=C(\Br)CCl | 15.1% | 78.9% | 15.6% | -40.7% (active) | -72.1% (active) | 9.47% (active) | 7.78% (active) | -82.6% (active)
Cc1ccc(-c2nnc(COc3ccc(-c4nnc(N)s4)cc3)o2)cc1 | 79.4% | 95.9% | 113% | 93% | 73.9% | 105% | 96.9% | 92.8%
CN(C)C(=S)SCN1C(=O)c2ccc([N+](=O)[O-])cc2S1(=O)=O | 99.7% | 99% | 105% | 103% | 103% | 97.7% | 103% | 75.9%
Cc1ccc(C2SCC(=O)N2NC(=O)c2[nH]c3ccc(F)cc3c2-c2ccccc2)cc1 (centres undefined) | 86.6% | 111% | 109% | 92.2% | 67.8% | 74.1% | 105% | 104%
CN1CCN(C(=O)OCCOCCOC(=O)N2CCN(C)CC2)CC1 | 97.6% | 105% | 106% | 107% | – | 104% | 94.5% | 102%
Cc1c(NCC(=O)Nc2nc3ccccc3[nH]2)c(=O)n(-c2ccccc2)n1C | 94.9% | 105% | 107% | 99.6% | 100% | 97% | 104% | 110%
O=C1C(N2CCOCC2)=Cc2cccc3cccc1c23 | 100% | 111% | 89% | 93.2% | 89.4% | – | 103% | 93.7%
COc1cc(C(=O)N(C(C)C)C2CCCCC2)cc(OC)c1OC | 101% | 108% | 93.3% | 107% | 88.3% | 97.2% | 121% | 105%
O=S(=O)(Nc1ncccn1)c1ccc(Nc2ccc3nnc(-c4ccncc4)n3n2)cc1 | 99.6% | 112% | 104% | 96.4% | 113% | – | 103% | 107%
CN1CCC(OC2c3ccccc3CCc3ccccc32)CC1 | 94.6% | 92.8% | 93.8% | 106% | 96.7% | 96.2% | 103% | 99.1%
COc1ccc(Nc2nc(NCCNc3ccnc4cc(Cl)ccc34)nc(N3CCOCC3)n2)cc1 | 82.3% | 74.5% | 92.2% | 37.2% | – | 70.9% | 57.2% | –
O=C(NCc1cccnc1)c1ccc([N+](=O)[O-])o1 | -89.1% (active) | -6.13% (active) | -4.75% (active) | -64.3% (active) | -66.5% (active) | -10.5% (active) | 4.89% (active) | -77% (active)
CC1(C)CC(=O)C2=C(C1)Nc1cc3c(cc1C2c1ccc(F)cc1)OCO3 (centres undefined) | 96% | 94.8% | 95.6% | 103% | 80.9% | 94.5% | 109% | 117%
O=C1/C(=C/c2ccc(Cl)cc2)N=C(c2ccccc2)N1CCc1cccs1 | 61.4% | 82.2% | 108% | 23.3% | 23% | 30.6% | 50.9% | 100%
CN1CCc2c(c3ccccc3c3ccccc23)C1 | 74.2% | 51.4% | 45.8% | 27.7% | 48.7% | – | 49.8% | 22.2%

SMILES | growth (NCI-H23 lung) | growth (NCI-H322M lung) | growth (HOP-62 NSCLC) | growth (NCI-H460 lung) | growth (NCI-H522 lung) | growth (A549/ATCC NSCLC) | growth (786-0 renal) | growth (COLO 205 colon)
COc1ccc(Sc2ccc3[nH]c(=O)nc(N)c3c2)cc1 | 101% | 96.4% | 108% | 106% | 100% | 80.3% | 104% | 106%
CCOC(=O)c1c(Cl)c2c(n1Cc1ccc(OC)cc1)-c1oncc1CCC2 | 86.5% | 95.2% | 98.4% | 95.1% | 95.4% | 86.1% | 90.4% | 93.2%
COc1cccc(C2CC(=O)Nc3cc4c(cc32)CCC4)c1OC (centres undefined) | 59% | 68% | 60.5% | 61.8% | 60.9% | 47.8% | 79.6% | 50%
Cc1ccc(S(=O)(=O)N2C/C(=C\c3cc(F)cc(F)c3)C(=O)/C(=C/c3cc(F)cc(F)c3)C2)cc1 | -21.6% (active) | 27% | -60% (active) | 5.73% (active) | – | 27.6% | -85.6% (active) | 1.42% (active)
CCCN(CCC)c1ccc(/C=C/c2ccc3cc(OCC)ccc3n2)cc1 | 83.8% | 105% | 125% | 95.1% | 76.8% | 87.4% | 91.1% | 112%
COc1cc(CNCCCN2C(=O)c3ccc4c5c(ccc(c35)C2=O)C(=O)N(CCCNCc2cc(OC)c(OC)c(OC)c2)C4=O)cc(OC)c1OC | -74.8% (active) | -24.2% (active) | -81.4% (active) | -75% (active) | -80.7% (active) | -84.8% (active) | -30% (active) | -92.6% (active)
O=C(O)c1ccccc1Oc1cc(-c2ccco2)nc(OCCBr)n1 | 105% | 100% | 101% | 110% | 103% | 94.2% | 100% | 109%
N#CC1=C(N)Oc2cc(N)ccc2C1c1ccc(F)cc1 (centres undefined) | 81.6% | 82.6% | 69.6% | 100% | 54.1% | 74.2% | 86.6% | 82.9%
CCOC(=O)c1c(Cl)c2c(n1Cc1cc(OC)cc(OC)c1)-c1oncc1CCC2 | 44.1% | 55.7% | 39.7% | 12.8% | 28.9% | 28.1% | 43% | -51.8% (active)
O=C(Nc1nc2ccccc2[nH]1)C(=O)Nc1nc2ccccc2[nH]1 | 89.6% | 91.8% | 98.6% | 98.5% | 101% | 97.5% | 108% | 103%
Oc1ccc(Cl)cc1CNc1nc2ccccc2[nH]1 | 65.2% | 101% | 82.7% | -33.9% (active) | 62% | -14.1% (active) | 60.7% | 65.1%
COc1cc(/C=C2\C(=O)Nc3ccccc32)cc(OC)c1O | 66.4% | 96% | 64.4% | 40.1% | 8.78% (active) | – | 83.2% | 112%
COc1ccccc1/C=C/C(=O)/C=C/c1ccccc1O | -11.3% (active) | 24.9% | 62% | -58.2% (active) | 30.1% | 6.86% (active) | -44% (active) | -48.6% (active)
CCOC(=O)c1sc(NC(=O)CN2CCC(Cc3ccccc3)CC2)nc1C | 96.2% | 90.4% | 102% | 101% | 92.9% | 104% | 96.9% | 97.1%
Brc1ccccc1Nc1ccc2nnc(-c3ccncc3)n2n1 | 92.3% | 95.6% | 95.1% | 104% | -71.2% (active) | 101% | 101% | 103%
COc1ccccc1CNCCCCCCCCCCCCN1C(=O)c2ccc3c4c(ccc(c24)C1=O)C(=O)N(CCCCCCCCCCCCNCc1ccccc1OC)C3=O | -47.6% (active) | 111% | 54.5% | 35.5% | 87% | – | -73.7% (active) | 109%
